High-throughput results as filed in PubChem BioAssay.
This is a sample that favours compounds with a hit; in the whole collection about 19% have one here.
DT40 TDP1 CPT: DT40-hTDP1 cell growth loss with CPT. AID 686979. 12% of 420,000 active. Potency, µM (top dose mostly 46.2 µM), for inactives: at the top dose activity change, negative = growth inhibition, usual class: inhibitors. chicken DT40 Tdp1-/-;hTDP1 cells + 20 nM CPT, ATP luminescence, 48 h; note: potency is the fitted concentration of half-maximal effect; nearly all actives have a fitted effect of over 55% in size
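Chicken DT40 Tdp1-/- cells stably complemented with human TDP1 were seeded at 400 cells/well in medium containing 20 nM camptothecin, exposed to pin-transferred compounds, and grown at 37 °C for at least 48 hr. Viability was read as ATP luminescence.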
ELG1 repair inh: blocks ELG1-dependent DNA repair in HEK293T cells | HEK293T ELG1-luciferase reporter, luminescence, 16 h; DNA damage induced by 5-fluorouridine | Potency, µM (series often up to 46.1 µM), inactives show at the top dose activity change, negative = inhibition, hits mostly inhibitors | 2.3% of 330,000 active | AID 504467; note: potency is the fitted concentration of half-maximal effect; nearly all actives have a fitted effect of over 55% in size
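Step one: seed 2,000 cells per well. Step two: pin-transfer compound or DMSO alongside 5-fluorouridine. Step three: incubate 16 hr, 37 °C, 5% CO2. Step four: add ONE-Glo, wait 30 min, read luminescence.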
DT40 TDP1 no CPT: qHTS for Inhibitors of human tyrosyl-DNA phosphodiesterase 1 (TDP1): qHTS in cells in absence of CPT. Potency, µM (titrated, usually from 46.2 µM), inactives show at the highest dose activity change, negative = growth inhibition, usual class: inhibitors. AID 686978, 2013. 15% of 420,000 active. DT40 Tdp1-/- hTDP1 cells, no CPT, ATP luminescence, 48 h; note: potency is the fitted concentration of half-maximal effect; nearly all actives have a fitted effect of over 55% in size
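Readout: luminescence from CellTiter-Glo after 30 min in the dark at RT. Cells: DT40 Tdp1-/- with stable hTDP1, 400/well. Exposure: compounds alone, ≥48 hr, 37 °C.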
IL-1B inflam inh: blocks inflammasome-driven IL-1 beta release; THP-1 LPS/ATP IL-1B secretion, AlphaLISA, 16 h; hits give low values; activity change, % at 57.5 µM; 4.7% of 360,000 active; in the data active = activity change below about -50%; inconclusive = mostly about -30% to -49%
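THP-1 cells pretreated 1 hr with compounds (up to 57.5 uM final), then stimulated with LPS (250 ng/mL final) plus ATP (1.25 mM final); secreted IL-1B measured by AlphaLISA after 16 hr, decreased signal indicating inhibition.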
HT1080-NT tox: kills 2HG-producing HT-1080-NT fibrosarcoma cells. 1.6% of 360,000 active. HT-1080-NT fibrosarcoma viability, CellTiter-Glo ATP luminescence, 48 h. AID 686970. Potency, µM (highest dose often 46.1 µM), without a hit: top-dose activity, negative = less viability, hits mostly cytotoxic;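 note: NT is the 2HG producing partner of a matched IDH1 knockdown line; potency is the fitted concentration of half-maximal effect; 0% = DMSO-treated cells and -100% = media-only wells without cells; nearly all actives have a fitted effect of over 55% in size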
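Viability by CellTiter-Glo luminescence after 48 h compound exposure at 37C of HT-1080-NT cells (750/well, RPMI, 5% FBS). % activity scaled between DMSO wells and medium-only wells, then curve-fitted and categorized by curve class.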
HT1080 IDH1KD tx: kills HT-1080 cells with IDH1 knockdown | 2% of 360,000 active | Potency, µM (titrated, usually from 46.1 µM), for inactives: top-dose activity, negative = toxicity, most hits filed as cytotoxic | HT-1080 IDH1 knockdown viability, ATP luminescence, 48 h;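 note: potency is the fitted concentration of half-maximal effect; 0% = DMSO wells and -100% = cell-free medium wells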
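Viability of IDH1-knockdown HT-1080 fibrosarcoma cells was assessed by CellTiter-Glo after 48 h at 37 °C with titrated compound; concentration-effect curves were classified by fit quality and response size.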
Numbers without * were called inactive; i = inactive; u = inconclusive; x = not tested or not shown; [ ] = dose if it differs, or a comment. Unless noted, calls come from the whole dose curve; as a rule, active = well fitted curve in the direction sought with a large enough effect; inconclusive = small, poorly fitted or top-dose-only effect, or another doubt; inactive = no such curve, though single readings can be large; an effect the other way counts as inactive or inconclusive. Unless noted, % is set by controls: 0 for no effect and ±100 for the full control effect.

SMILES	DT40 TDP1 CPT	ELG1 repair inh	DT40 TDP1 no CPT	IL-1B inflam inh	HT1080-NT tox	HT1080 IDH1KD tx
C=CCn1c(=O)c(C(=O)Nc2ccc(C)cc2)c(O)c2ccccc21	18.4µM*	u	11.6µM*	37.8	-1.8%	2.6%
CCc1nc2c(OCc3ccccc3OC)cccn2c1N(C)C(=O)C(C)C	u	x	u	35.1	2.5%	2.2%
O=c1oc(CCCO)cc2ccc(C#Cc3ccsc3)cc12	u	u	18.4µM*	-7.5	2.0%	4.9%
CC(C)(C)OC(=O)C[C@H]1C/C=C\C[C@@H](CC(=O)N(CCO)Cc2ccccc2)C(=O)NC[C@@H](c2ccccc2)OC1=O	u	u	18.4µM*	-7.6	-0.1%	2.6%
Cc1cc(-c2cc(-c3ccc(Cl)cc3)nc(N)c2C#N)co1	8.2µM*	-1.1%	20.6µM*	16.6	u	u
Cc1c(Cl)cccc1NC(=O)Cn1nc(C(F)(F)F)c2c1CCC2	-25.5%	x	-4.1%	x	x	x
O=C(NC(=S)Nc1ccc2c(c1)OCCO2)c1ccccc1	u	u	14.1µM*	-23.2	u	u
COc1ccccc1NC(=S)NC1CCCCCC1	u	-5.1%	18.4µM*	-2.8	29.5%	1.9%
Cc1sc2ccccc2[n+]1C	3.98µM*	x	3.16µM*	x	x	x
CC1(C)Cc2c(c(N3CCOCC3)nc3sc(C(N)=O)c(N)c23)CO1	8.5%	5.17µM*	u	-15.0	-18.5%	-3.8%
Cc1ccc(C(=O)N2CCc3cc4c(cc3C2C)OCCCO4)cc1 (stereo unspecified)	23.1µM*	-5.4%	u	-16.0	u	u
O=C(NCC1CC1)c1cc([N+](=O)[O-])cc([N+](=O)[O-])c1	0.1%	0.0%	8.2%	64.0	-1.8%	3.6%
CCN(CC)Cc1ccc(Nc2ccnc3cc(Cl)ccc23)cc1O	7.31µM*	x	6.51µM*	x	x	x
OCc1nc2ccccc2[nH]1	-1.2%	x	-7.8%	x	x	x
COc1cc(OC)cc(C(=O)NC2CCN(CCCOc3ccccc3)CC2)c1	-5.9%	-19.3%	-1.4%	-51.9*	-6.9%	-4.7%
C=CCN1C(=O)C(CC(=O)Nc2ccc(OC)cc2)SC1=Nc1ccc(S(N)(=O)=O)cc1 (stereo unspecified)	24.2%	u	2.7%	6.4	12.4%	13.8%
CCN(C(=O)CCN1C(=O)/C(=C/c2ccccc2)SC1=S)C1CCS(=O)(=O)C1 (stereo unspecified)	18.4µM*	-14.7%	u	-82.8*	u	u
CCC(C)c1ccc(OCC(=O)Nc2cccc(-c3nc4ncccc4o3)c2)cc1 (stereo unspecified)	-89.1%	x	16.4µM*	x	x	x
O=C(NCC1COc2ccccc2O1)c1c[nH]c2ccc(S(=O)(=O)N3CCOCC3)cc2c1=O (stereo unspecified)	11.6µM*	u	13µM*	-3.5	-2.7%	-7.3%
CCCc1nc(SCc2ccccn2)c2c(=O)n(C)c(=O)n(C)c2n1	u	u	u	58.4	-0.3%	-2.0%
CN(CCc1ccccc1)C(=O)CC1C(=O)NCCN1Cc1ccccn1 (stereo unspecified)	-1.5%	x	-5.0%	1.9	9.7%	7.9%
